Counter-ions that a name gives are not always drawn.
system: Plasmodium falciparum NF54/iGP1_RE9H ulg8 stage V gametocytes; assay: gametocyte viability (luciferase signal relative to DMSO control) (% of DMSO control); higher = less gametocytocidal activity, active = 50 or less; conditions: concentration: 1 µM; exposure time: 72 h
Procedure: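 Synchronous P. falciparum NF54/iGP1_RE9H ulg8 mature stage V gametocytes (day 12) were exposed to Cayman Epigenetics Screening Library compounds at 10 µM or 1 µM for 72 h at 37 °C. Viability was read as RE9H luciferase bioluminescence, normalised to DMSO plate controls (100%); 50 µM methylene blue was the positive control.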

Structure (SMILES)	gametocyte viability
COc1cc2nc(N3CCCN(C)CC3)nc(NC3CCN(Cc4ccccc4)CC3)c2cc1OC	71 (inactive)
CCOC(=O)C1=CN(Cc2ccccc2)C=C(C(=O)OCC)C1c1ccccc1	80.7 (inactive)
CCn1c2ccccc2c2cc(CNCc3ccccc3OC)ccc21 [HLCL-61 (hydrochloride)]	85 (inactive)
CCCCN(Cc1ccc(C(=O)NO)cc1)C(=O)Nc1ccccc1 [Nexturastat A]	103 (inactive)
Cn1cc(CNCC2CCN(c3ncc(C(=O)NO)cn3)CC2)c2ccccc21	62 (inactive)
O=C(O)c1ccnc(C(=O)O)c1 [2,4-Pyridinedicarboxylic Acid (hydrate)]	90.8 (inactive)
O=C(/C=C/C#Cc1cccc(NS(=O)(=O)c2ccccc2)c1)NO [Oxamflatin]	101 (inactive)
COc1ccccc1C(=O)Nc1cc2c(cc1N1CCNC[C@H]1C)n(C)c(=O)n2C	88.2 (inactive)
Nc1ccccc1NC(=O)CCCCCC(=O)Nc1ccccc1	88.7 (inactive)
Oc1cc(O)cc(/C=C/c2ccc(Br)cc2)c1 [4'-bromo-Resveratrol]	51.7 (inactive)
CC(=O)OCC1OC(n2cnc(N)nc2=O)C(OC(C)=O)C1OC(C)=O (stereo not given) [2',3',5'-triacetyl-5-Azacytidine]	87.3 (inactive)
CN1CCN(c2ccc(-c3cccc(CN4CCOCC4)c3)cc2NC(=O)c2c[nH]c(=O)cc2C(F)(F)F)CC1	89.4 (inactive)
Cn1cccc1C(=O)N1CCc2cc(C(=O)NO)ccc2C1 [HDAC6 Inhibitor]	87 (inactive)
CC(C)N(CCCNC(=O)Nc1ccc(C(C)(C)C)cc1)C[C@H]1O[C@@H](n2ccc3c(N)ncnc32)[C@H](O)[C@@H]1O	94.6 (inactive)
C=C1C(=O)O[C@@H](CCC)[C@@H]1C(=O)O [Butyrolactone 3]	97.4 (inactive)
CC(C)(C)c1ccc(C(=O)NC(=S)Nc2ccc(N)cc2)cc1 [Tenovin-3]	92.2 (inactive)
CCCc1cc2c(N3CCN(C4=NCC(C)(C)S4)CC3)ncnc2s1 [MI-2 (hydrochloride)]	80.6 (inactive)
O=C(O)C(Cc1c[nH]c2ccccc12)N1C(=O)c2ccccc2C1=O (stereo not given)	86.9 (inactive)
Nc1ncn([C@@H]2O[C@H](CO)[C@@H](O)[C@H]2O)c(=O)n1 [5-Azacytidine]	89 (inactive)
Nc1ncnc2c1ncn2[C@@H]1O[C@H](C[C@@H](N)CC[C@H](N)C(=O)O)[C@@H](O)[C@H]1O [Sinefungin]	88.5 (inactive)

same assay, conditions: concentration: 10 µM; exposure time: 72 h

Structure (SMILES)	gametocyte viability
COc1cc2nc(N3CCCN(C)CC3)nc(NC3CCN(Cc4ccccc4)CC3)c2cc1OC	23.3 (active)
CCOC(=O)C1=CN(Cc2ccccc2)C=C(C(=O)OCC)C1c1ccccc1	77.6 (inactive)
CCn1c2ccccc2c2cc(CNCc3ccccc3OC)ccc21 [HLCL-61 (hydrochloride)]	94 (inactive)
CCCCN(Cc1ccc(C(=O)NO)cc1)C(=O)Nc1ccccc1 [Nexturastat A]	67.7 (inactive)
Cn1cc(CNCC2CCN(c3ncc(C(=O)NO)cn3)CC2)c2ccccc21	66.3 (inactive)
O=C(O)c1ccnc(C(=O)O)c1 [2,4-Pyridinedicarboxylic Acid (hydrate)]	90.6 (inactive)
O=C(/C=C/C#Cc1cccc(NS(=O)(=O)c2ccccc2)c1)NO [Oxamflatin]	168 (inactive)
COc1ccccc1C(=O)Nc1cc2c(cc1N1CCNC[C@H]1C)n(C)c(=O)n2C	93.7 (inactive)
Nc1ccccc1NC(=O)CCCCCC(=O)Nc1ccccc1	96.1 (inactive)
Oc1cc(O)cc(/C=C/c2ccc(Br)cc2)c1 [4'-bromo-Resveratrol]	6.07 (active)
CC(=O)OCC1OC(n2cnc(N)nc2=O)C(OC(C)=O)C1OC(C)=O (stereo not given) [2',3',5'-triacetyl-5-Azacytidine]	85.8 (inactive)
CN1CCN(c2ccc(-c3cccc(CN4CCOCC4)c3)cc2NC(=O)c2c[nH]c(=O)cc2C(F)(F)F)CC1	94.1 (inactive)
Cn1cccc1C(=O)N1CCc2cc(C(=O)NO)ccc2C1 [HDAC6 Inhibitor]	91.2 (inactive)
CC(C)N(CCCNC(=O)Nc1ccc(C(C)(C)C)cc1)C[C@H]1O[C@@H](n2ccc3c(N)ncnc32)[C@H](O)[C@@H]1O	94.1 (inactive)
C=C1C(=O)O[C@@H](CCC)[C@@H]1C(=O)O [Butyrolactone 3]	89.9 (inactive)
CC(C)(C)c1ccc(C(=O)NC(=S)Nc2ccc(N)cc2)cc1 [Tenovin-3]	79.2 (inactive)
CCCc1cc2c(N3CCN(C4=NCC(C)(C)S4)CC3)ncnc2s1 [MI-2 (hydrochloride)]	63.3 (inactive)
O=C(O)C(Cc1c[nH]c2ccccc12)N1C(=O)c2ccccc2C1=O (stereo not given)	84.3 (inactive)
Nc1ncn([C@@H]2O[C@H](CO)[C@@H](O)[C@H]2O)c(=O)n1 [5-Azacytidine]	90.8 (inactive)
Nc1ncnc2c1ncn2[C@@H]1O[C@H](C[C@@H](N)CC[C@H](N)C(=O)O)[C@@H](O)[C@H]1O [Sinefungin]	85.6 (inactive)

From the supplement of paper PMC12297408
